Test results from the supplement of paper PMC12067093, “Discovery and optimisation of a covalent ligand for TRIM25 and its application to targeted protein ubiquitination” (Chemical Science, 2025).
About 21,000 targets were measured; listed, in parts, are those with the largest changes and a random draw of the rest.

Compound: Cc1cc(ccc1-c1ccccc1)C(=O)N1CCCN(CC1)C(=O)CCl [compound 10]
Assay: probe-labelled cysteine peptide fold change vs DMSO (competition) (log2 fold change); higher = less target engagement (more negative = stronger competition)
Conditions: THP-1, incubation time: 4 h
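Note: competitive profiling in live THP-1 cells: cysteine peptides tagged with an iodoacetamide desthiobiotin (IA-DTB) probe, intensity after compound treatment relative to DMSO-treated cells.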

Sequence of UniProt P53609 (P53609 whole entry, looked up): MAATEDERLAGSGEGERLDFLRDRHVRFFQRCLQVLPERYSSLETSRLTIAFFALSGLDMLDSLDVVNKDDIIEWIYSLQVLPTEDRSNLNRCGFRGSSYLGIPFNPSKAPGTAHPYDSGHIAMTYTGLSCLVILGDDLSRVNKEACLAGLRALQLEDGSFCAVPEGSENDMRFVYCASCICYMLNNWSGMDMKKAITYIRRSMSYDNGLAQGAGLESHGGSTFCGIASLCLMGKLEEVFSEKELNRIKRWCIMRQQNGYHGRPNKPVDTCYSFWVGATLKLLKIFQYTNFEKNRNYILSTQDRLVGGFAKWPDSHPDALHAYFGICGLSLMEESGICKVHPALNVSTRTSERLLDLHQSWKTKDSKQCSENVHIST
Sequence of UniProt P46020 (P46020 whole entry, looked up): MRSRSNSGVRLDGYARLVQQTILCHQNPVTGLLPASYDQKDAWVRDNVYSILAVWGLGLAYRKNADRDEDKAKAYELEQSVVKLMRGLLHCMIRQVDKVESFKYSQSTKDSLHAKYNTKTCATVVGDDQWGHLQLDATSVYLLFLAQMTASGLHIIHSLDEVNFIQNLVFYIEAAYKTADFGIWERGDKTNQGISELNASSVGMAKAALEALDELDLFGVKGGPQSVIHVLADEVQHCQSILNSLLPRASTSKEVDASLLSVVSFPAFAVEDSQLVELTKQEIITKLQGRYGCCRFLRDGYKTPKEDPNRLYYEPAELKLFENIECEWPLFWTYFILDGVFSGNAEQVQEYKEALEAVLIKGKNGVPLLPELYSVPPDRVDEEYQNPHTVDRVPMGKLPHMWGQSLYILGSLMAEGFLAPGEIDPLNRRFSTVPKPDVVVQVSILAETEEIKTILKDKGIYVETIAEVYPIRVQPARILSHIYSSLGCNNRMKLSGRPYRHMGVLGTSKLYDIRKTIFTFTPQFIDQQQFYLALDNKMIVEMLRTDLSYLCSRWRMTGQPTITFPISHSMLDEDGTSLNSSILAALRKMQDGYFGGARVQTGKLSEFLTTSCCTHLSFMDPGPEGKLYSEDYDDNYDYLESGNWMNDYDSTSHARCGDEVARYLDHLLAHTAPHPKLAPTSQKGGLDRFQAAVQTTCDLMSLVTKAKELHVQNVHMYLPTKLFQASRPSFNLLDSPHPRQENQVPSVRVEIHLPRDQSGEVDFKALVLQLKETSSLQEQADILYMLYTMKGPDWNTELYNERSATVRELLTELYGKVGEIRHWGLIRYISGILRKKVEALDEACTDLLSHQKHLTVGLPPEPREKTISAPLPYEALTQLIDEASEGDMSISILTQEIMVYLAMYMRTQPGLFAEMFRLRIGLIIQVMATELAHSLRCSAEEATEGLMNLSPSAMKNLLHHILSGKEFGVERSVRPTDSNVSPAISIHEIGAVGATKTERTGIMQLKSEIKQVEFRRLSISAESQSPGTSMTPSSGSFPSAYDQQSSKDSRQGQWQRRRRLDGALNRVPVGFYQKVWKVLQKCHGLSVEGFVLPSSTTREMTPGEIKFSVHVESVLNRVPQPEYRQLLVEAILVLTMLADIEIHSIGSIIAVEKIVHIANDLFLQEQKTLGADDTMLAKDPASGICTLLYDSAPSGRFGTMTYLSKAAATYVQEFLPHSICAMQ
Sequence of UniProt Q15172 (Q15172 whole entry): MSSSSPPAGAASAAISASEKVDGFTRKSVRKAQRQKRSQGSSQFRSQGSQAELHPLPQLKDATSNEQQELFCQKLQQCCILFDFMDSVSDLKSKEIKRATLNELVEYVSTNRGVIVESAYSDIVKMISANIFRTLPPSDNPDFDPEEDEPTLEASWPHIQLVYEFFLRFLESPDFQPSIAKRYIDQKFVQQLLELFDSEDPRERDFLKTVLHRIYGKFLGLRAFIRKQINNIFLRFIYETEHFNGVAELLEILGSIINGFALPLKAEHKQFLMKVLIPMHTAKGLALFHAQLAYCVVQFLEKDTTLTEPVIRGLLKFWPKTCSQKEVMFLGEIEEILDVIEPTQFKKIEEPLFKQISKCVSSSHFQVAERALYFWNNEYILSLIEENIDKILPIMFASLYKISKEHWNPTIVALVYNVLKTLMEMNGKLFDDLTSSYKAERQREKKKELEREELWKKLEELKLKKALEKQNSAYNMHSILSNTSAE
Sequence of UniProt Q9NY27 (Q9NY27 whole entry, looked up): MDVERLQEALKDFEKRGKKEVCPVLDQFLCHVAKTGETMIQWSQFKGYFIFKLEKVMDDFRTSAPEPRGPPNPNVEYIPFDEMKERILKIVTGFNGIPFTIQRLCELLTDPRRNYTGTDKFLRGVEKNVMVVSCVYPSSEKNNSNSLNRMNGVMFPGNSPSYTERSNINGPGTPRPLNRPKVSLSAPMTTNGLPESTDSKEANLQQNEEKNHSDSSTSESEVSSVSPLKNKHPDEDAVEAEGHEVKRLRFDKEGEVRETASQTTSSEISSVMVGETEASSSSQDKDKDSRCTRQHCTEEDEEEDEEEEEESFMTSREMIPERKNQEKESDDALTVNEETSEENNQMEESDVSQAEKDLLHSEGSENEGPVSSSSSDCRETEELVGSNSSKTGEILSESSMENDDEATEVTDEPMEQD
Sequence of UniProt Q15084 (Q15084 whole entry, looked up): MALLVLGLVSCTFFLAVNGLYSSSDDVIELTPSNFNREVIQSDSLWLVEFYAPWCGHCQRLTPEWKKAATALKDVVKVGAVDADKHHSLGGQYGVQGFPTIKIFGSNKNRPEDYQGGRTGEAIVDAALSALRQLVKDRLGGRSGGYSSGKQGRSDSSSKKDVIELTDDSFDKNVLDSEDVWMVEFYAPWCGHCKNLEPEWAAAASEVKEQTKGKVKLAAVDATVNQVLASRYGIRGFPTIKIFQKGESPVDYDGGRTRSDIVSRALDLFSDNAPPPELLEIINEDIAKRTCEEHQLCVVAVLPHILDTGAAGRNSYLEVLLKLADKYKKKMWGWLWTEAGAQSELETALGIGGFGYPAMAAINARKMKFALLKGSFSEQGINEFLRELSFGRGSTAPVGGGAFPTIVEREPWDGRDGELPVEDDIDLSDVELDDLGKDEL
Sequence of UniProt O14917 (O14917 whole entry, looked up): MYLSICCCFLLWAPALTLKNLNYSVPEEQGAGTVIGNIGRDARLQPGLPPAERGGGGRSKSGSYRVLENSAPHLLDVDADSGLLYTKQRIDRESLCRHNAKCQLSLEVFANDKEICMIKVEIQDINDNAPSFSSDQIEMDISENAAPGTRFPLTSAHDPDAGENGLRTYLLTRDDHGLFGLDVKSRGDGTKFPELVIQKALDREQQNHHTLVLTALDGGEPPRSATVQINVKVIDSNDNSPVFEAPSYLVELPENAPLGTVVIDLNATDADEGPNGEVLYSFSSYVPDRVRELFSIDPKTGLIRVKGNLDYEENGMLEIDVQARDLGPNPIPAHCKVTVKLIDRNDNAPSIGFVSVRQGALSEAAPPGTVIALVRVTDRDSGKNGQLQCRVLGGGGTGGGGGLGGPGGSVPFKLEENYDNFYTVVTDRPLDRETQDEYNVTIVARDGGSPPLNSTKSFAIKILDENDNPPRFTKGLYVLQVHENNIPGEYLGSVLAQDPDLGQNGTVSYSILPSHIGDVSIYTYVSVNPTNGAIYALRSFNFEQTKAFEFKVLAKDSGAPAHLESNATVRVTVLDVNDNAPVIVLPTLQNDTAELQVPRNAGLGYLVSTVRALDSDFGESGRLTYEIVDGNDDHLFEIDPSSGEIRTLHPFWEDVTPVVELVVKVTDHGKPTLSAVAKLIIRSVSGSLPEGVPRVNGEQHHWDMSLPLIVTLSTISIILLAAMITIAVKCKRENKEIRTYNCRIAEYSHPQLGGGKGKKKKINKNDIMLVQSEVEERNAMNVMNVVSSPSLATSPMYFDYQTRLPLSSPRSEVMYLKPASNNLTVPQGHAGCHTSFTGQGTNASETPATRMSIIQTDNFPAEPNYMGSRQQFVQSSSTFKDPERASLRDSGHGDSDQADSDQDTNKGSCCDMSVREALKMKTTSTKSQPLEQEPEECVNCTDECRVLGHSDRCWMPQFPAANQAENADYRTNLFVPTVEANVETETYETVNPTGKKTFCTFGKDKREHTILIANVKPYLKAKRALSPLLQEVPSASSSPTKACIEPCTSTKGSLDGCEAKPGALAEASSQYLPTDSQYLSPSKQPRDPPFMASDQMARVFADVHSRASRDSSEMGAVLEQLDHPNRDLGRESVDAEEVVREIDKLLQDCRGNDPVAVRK
Sequence of UniProt O00743 (O00743 whole entry, looked up): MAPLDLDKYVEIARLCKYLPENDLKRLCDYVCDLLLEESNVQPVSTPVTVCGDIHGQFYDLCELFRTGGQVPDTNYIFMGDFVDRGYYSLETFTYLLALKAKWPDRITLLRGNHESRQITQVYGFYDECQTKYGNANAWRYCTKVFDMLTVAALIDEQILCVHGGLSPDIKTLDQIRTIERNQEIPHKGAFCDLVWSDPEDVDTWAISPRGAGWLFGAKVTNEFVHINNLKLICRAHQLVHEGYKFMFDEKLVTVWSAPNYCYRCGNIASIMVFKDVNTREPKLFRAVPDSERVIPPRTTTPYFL
Sequence of UniProt O43175 (O43175 whole entry, looked up): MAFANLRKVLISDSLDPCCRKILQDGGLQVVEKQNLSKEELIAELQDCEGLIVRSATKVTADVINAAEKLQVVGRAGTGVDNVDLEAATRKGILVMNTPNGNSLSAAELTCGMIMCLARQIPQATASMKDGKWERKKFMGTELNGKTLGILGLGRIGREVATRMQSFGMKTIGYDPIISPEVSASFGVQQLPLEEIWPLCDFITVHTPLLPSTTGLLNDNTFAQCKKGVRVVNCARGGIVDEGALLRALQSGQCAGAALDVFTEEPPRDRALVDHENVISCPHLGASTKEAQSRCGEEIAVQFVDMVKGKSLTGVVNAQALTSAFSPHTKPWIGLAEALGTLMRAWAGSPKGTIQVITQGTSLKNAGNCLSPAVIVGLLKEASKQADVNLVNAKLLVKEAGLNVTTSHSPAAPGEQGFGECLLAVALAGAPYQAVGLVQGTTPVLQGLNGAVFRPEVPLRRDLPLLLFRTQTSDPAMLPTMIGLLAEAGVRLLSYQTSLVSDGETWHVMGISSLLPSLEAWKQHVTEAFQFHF

Target	probe-labelled cysteine peptide fold change (10 µM)	probe-labelled cysteine peptide fold change (50 µM)
PDCD6IP_Q8WUM4_691_CSDIVFAR (UniProt Q8WUM4)	-0.00307	-0.0695
PHF5A_Q7RTV0_46_ICDECNYGSYQGR (UniProt Q7RTV0)	-0.00469	-0.327
PGK1_P00558_316_TGQATVASGIPAGWMGLDCGPESSK (UniProt P00558)	-0.217	0.0673
PLCG2_P16885_791_SDELSFCR (UniProt P16885)	-0.0321	-0.0713
PLBD2_Q8NHP8_492_YNDFLHDPLSLCK (UniProt Q8NHP8)	0.0964	-0.267
PPWD1_Q96BP3_287_AYPTSVCFSPDGK (UniProt Q96BP3)	0.0829	0.156
PPM1E_Q8WY54_307_QEMFPHDPAEALCR (UniProt Q8WY54)	-0.144	-0.28
POLE_Q07864_600_HALEEEEKVPVEQVTNFEEVCDEIK (UniProt Q07864)	-0.247	-1.05
POLK_Q9UBT6_545_SIIGFLQAGNQALSATECTLEK (UniProt Q9UBT6)	-0.695	-0.377
PDIA4_P13667_91+94_DTVLLEFYAPWCGHCK (UniProt P13667)	-0.227	-1.17
PKN3_Q6P5Z2_131_QGAENMTHTCASGTPK (UniProt Q6P5Z2)	-0.00333	-0.199
PLXNB2_O15031_1149_TLTETDLYCEPPEVQPPPK (UniProt O15031)	-0.174	-0.00622
PECAM1_P16284_109_CTVIVNNK (UniProt P16284)	0.0288	0.348
POLR2K_P53803_22_QQPMIYICGECHTENEIK (UniProt P53803)	-0.0834	-0.286
PFN1_P07737_128_KCYEMASHLRR (UniProt P07737)	-0.531	-0.695
PPP6C_O00743_129_QITQVYGFYDECQTK (UniProt O00743)	0.0334	0.309
PDLIM4_P50479_258_CGHGIVGTIVK (UniProt P50479)	-0.0847	-0.546
PPP2R5A_Q15172_72_DATSNEQQELFCQK (UniProt Q15172)	0.0287	-0.096
PDIA4_P13667_555+558_DVLIEFYAPWCGHCK<|>PDIA3_P30101_406+409_DVLIEFYAPWCGHCK (UniProt P30101+P13667)	-0.251	-1.15
PIBF1_Q8WXW3_334_CAHEEDRLER (UniProt Q8WXW3)	0.47	1.41

Target	probe-labelled cysteine peptide fold change (10 µM)	probe-labelled cysteine peptide fold change (50 µM)
PLEKHF2_Q9H8W4_219_ICDFCYDLLSAGDMATCQPAR (UniProt Q9H8W4)	-0.498	-0.228
PEX6_Q13608_564_HLLLNEDPLNSCPPLMVVATTSR (UniProt Q13608)	0.0661	0.052
PCBP2_Q15366_158_AITIAGIPQSIIECVK (UniProt Q15366)	0.149	-0.0185
PPP4C_P60510_193_KQEVPHDGPMCDLLWSDPEDTTGWGVSPR (UniProt P60510)	-0.0839	-0.279
PELP1_Q8IZL8_71_SAPHLPGLMCLLR (UniProt Q8IZL8)	-1.13	-0.883
PLEK_P08567_295_GCVVTSVESNSNGR (UniProt P08567)	-0.14	-0.138
PM20D2_Q8IYS1_14_MRPGGERPVEGGACNGR (UniProt Q8IYS1)	-0.16	-0.608
PREX1_Q8TCU6_1173_DSYSECNSNR (UniProt Q8TCU6)	0.634	1.39
PDIA4_P13667_555_DVLIEFYAPWCGHCK<|>PDIA3_P30101_406_DVLIEFYAPWCGHCK (UniProt P30101+P13667)	-0.287	-1.09
PCCA_P05165_398_INGWAVECR (UniProt P05165)	0.181	0.357
PPP5D1_E7EU14_47_YQECNK<|>PPP5C_P53041_139_YQECNK (UniProt P53041+E7EU14)	0.0409	-0.0811
PLXNB2_O15031_1504+1506_GQPCSCWPRPDSVVLEWRPGSTAQILSDLDLTSQR (UniProt O15031)	-0.0809	-0.762
POP1_Q99575_745_RSEVPCAPMPK (UniProt Q99575)	-0.238	-0.307
PLCB3_Q01970_360_CVELDVWK (UniProt Q01970)	0.0505	-0.317
PCID2_Q5JVF3_152_VCASDTR (UniProt Q5JVF3)	0.19	0.0189
PHGDH_O43175_18_VLISDSLDPCCR (UniProt O43175)	-0.444	-0.677
PCCB_P05166_291_DFFNYLPLSSQDPAPVRECHDPSDR (UniProt P05166)	-0.474	-0.454
POFUT1_Q9H488_249_NACAMLK (UniProt Q9H488)	-0.308	-0.164
PITPNB_P48739_13_VVLPCSVQEYQVGQLYSVAEASK (UniProt P48739)	-0.0113	0.103
PGK1_P00558_367+379_GCITIIGGGDTATCCAK (UniProt P00558)	0.296	-0.173

Target	probe-labelled cysteine peptide fold change (10 µM)	probe-labelled cysteine peptide fold change (50 µM)
POLR2A_P24928_451_HMCDGDIVIFNR (UniProt P24928)	-0.0734	-0.107
PLA2G4C_Q9UP65_351_KTGICASK (UniProt Q9UP65)	-0.289	-1.38
PATZ1_Q9HBE1_610_KYPCPECGSFFR (UniProt Q9HBE1)	0.149	0.151
PPP1CC_P36873_140_IYGFYDECKR<|>PPP1CA_P62140_140_IYGFYDECKR (UniProt P62140+P36873)	0.0922	0.0296
PML_P29590_479+484_CSQTQCPR (UniProt P29590)	-0.494	-1.17
PINX1_Q96BK5_94_NNHLGLGATINNEDNWIAHQDDFNQLLAELNTCHGQETTDSSDKK (UniProt Q96BK5)	0.15	0.124
PIK3C2A_O00443_541_HLYQIEKPCK (UniProt O00443)	-0.457	-1.29
PPP4C_P60510_130_QITQVYGFYDECLRK<|>PPP2CB_P62714_133_QITQVYGFYDECLRK<|>PPP2CA_P67775_133_QITQVYGFYDECLRK (UniProt P67775+P62714+P60510)	0.0312	-0.109
PDIA3_P30101_85+92_VDCTANTNTCNK (UniProt P30101)	-0.107	-0.048
PGGT1B_P53609_162_ALQLEDGSFCAVPEGSENDMR (UniProt P53609)	-0.0186	-0.573
PML_P29590_140+143_ESADFWCFECEQLLCAK (UniProt P29590)	0.0944	-0.116
PCBP1_Q15365_158_AITIAGVPQSVTECVK (UniProt Q15365)	0.332	-0.0314
PCDH17_O14917_335_DLGPNPIPAHCK (UniProt O14917)	-0.0867	-0.403
PPP2R2D_Q66LE6_245_SFNIVDIKPANMEELTEVITAAEFHPHQCNVFVYSSSK (UniProt Q66LE6)	-0.00789	-0.502
PHKA1_P46020_238_GGPQSVIHVLADEVQHCQSILNSLLPR (UniProt P46020)	0.143	-0.161
PPP4R2_Q9NY27_30_EVCPVLDQFLCHVAK (UniProt Q9NY27)	0.0564	-0.311
PDIA6_Q15084_291_RTCEEHQLCVVAVLPHILDTGAAGR (UniProt Q15084)	0.0625	-0.132
PDSS2_Q86YH6_71_CLLSDELSNIAMQVR (UniProt Q86YH6)	-0.424	-2.09
PPA1_Q15181_114_HTGCCGDNDPIDVCEIGSK (UniProt Q15181)	0.105	0.181
